# Hits are enriched below; roughly 7.5% of the tested compounds scored in any of these assays.
# FLuc counter: inhibits or activates purified firefly luciferase, miR-21 counter-screen. P08659. purified FLuc, Km substrates, luminescence inhibition. Potency, µM (titrated, usually from 57.5 µM), for the others: at the highest dose activity change, negative = inhibition, actives largely listed as inhibitors. 360,000 tested, 6.9% active. AID 588342;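 note: plate controls were vehicle for no effect and reference inhibitor for full effect; nearly all actives have a fitted effect of over 55% in size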
# Target sequence (P08659 whole entry, looked up): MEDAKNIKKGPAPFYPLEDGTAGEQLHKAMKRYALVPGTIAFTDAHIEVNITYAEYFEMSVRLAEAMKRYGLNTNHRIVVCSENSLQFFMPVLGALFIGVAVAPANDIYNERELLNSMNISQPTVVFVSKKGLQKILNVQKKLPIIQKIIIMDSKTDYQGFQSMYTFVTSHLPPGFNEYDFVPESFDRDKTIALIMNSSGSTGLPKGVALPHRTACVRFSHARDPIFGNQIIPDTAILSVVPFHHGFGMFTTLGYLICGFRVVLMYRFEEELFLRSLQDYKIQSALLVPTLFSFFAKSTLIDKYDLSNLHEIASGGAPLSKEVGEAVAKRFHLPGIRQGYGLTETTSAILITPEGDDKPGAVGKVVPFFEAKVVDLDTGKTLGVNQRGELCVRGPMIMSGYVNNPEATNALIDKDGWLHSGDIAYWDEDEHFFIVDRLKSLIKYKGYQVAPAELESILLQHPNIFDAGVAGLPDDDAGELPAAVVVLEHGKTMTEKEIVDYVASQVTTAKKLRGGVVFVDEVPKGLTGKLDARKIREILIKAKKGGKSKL
#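 Biochemical qHTS of compounds, final roughly 60 µM downward over six points, against 10 nM purified firefly luciferase using Km concentrations of substrates (10 uM D-luciferin, 10 uM ATP) in Tris acetate pH 7.5 buffer; luminescence output.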
# Rab9 prom act: activators of Rab9 promoter. Huh7 Rab9 promoter-luciferase reporter, luminescence, 24 h. Potency, µM (series often up to 9.22 µM), for inactives: at the top dose activation, negative = inhibition, actives largely listed as activators. 320,000 tested, 2.8% active; note: % of control where 0% means no effect; nearly all actives have a fitted effect of over 60% in size
#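 Stable Rab9-luc Huh7, 1500 cells/well, 2 h settle; cmpd in DMSO, 24 h, 37 °C/5% CO2; luciferase reagent 10 min RT; luminescence.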
# SMN2 splice up: increases expression of the SMN2 splice variant; HEK293 SMN2-luciferase splicing reporter, luminescence, 30-36 h; Potency, µM (highest dose often 46.1 µM), without a hit: at the top dose activity change, positive = activation, actives largely listed as activators; 210,000 tested, 2.8% active; note: % of control where 0% means no effect; nearly all actives have a fitted effect of over 55% in size
#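 HEK293 cells carry an SMN2 […]–luciferase reporter in which exon 7 inclusion puts luciferase in frame. Cells were plated 10-12 h before compound addition, then incubated 30-36 h at 37C. ONE-Glo luminescence was read; sodium butyrate at 4.5 mM final served as control.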
# ELG1 genotoxic: induces genotoxicity in HEK293T cells with luciferase-tagged ELG1. HEK293T ELG1-luciferase reporter, luminescence, 16 h. Potency, µM (doses to about 46 µM), for the others: at the top dose activity change, positive = activation, usual class: activators. 330,000 tested, 1.3% active. AID 504466; note: % of control where 0% means no effect; nearly all actives have a fitted effect of over 60% in size
#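 Step 1: seed 2,000 HEK293T ELG1-luciferase cells per well. Step 2: add compound or DMSO, incubate 16 hr at 37 °C. Step 3: ONE-Glo, 30 min at room temperature, read luminescence.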
# KinaseGlo FLuc: blocks Kinase-Glo luciferase, a counter-screen artifact; Q27757; AID 1379; 200,000 tested, 0.28% active; Kinase-Glo luciferase, ATP luminescence, 8 min; Potency, µM (top dose mostly 38.3 µM), for inactives: at the top dose activity change, negative = inhibition, hits mostly inhibitors; note: % is set by controls: 0 for no effect and ±100 for the full control effect; nearly all actives have a fitted effect of over 60% in size
#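 Light output from Kinase-Glo luciferase with luciferin and 10 uM ATP in 50 mM imidazole pH 7.2, KCl, MgCl2, Tween 20, BSA; compound pin-delivered, 8-min ambient incubation, then luminescence read.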
# NPC1 promoter act: activates the NPC1 promoter | 320,000 tested, 2.4% active | Huh7 NPC1 promoter luciferase reporter, 24 h | Potency, µM (series often up to 9.22 µM), for the others: at the top dose activation, hits mostly activators | AID 485313; note: % of control where 0% means no effect; nearly all actives have a fitted effect of over 60% in size
#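 NPC1 promoter–luciferase Huh7 cells; 24 h compound; luminescence.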
# The depositor's hits bear a star; ? = inconclusive; nt = no result given; [ ] = another dose, or the depositor's remark. Calls come from the whole dose curve; as a rule, active = well fitted curve in the direction sought with a large enough effect; inconclusive = small, poorly fitted or top-dose-only effect, or another doubt; inactive = no such curve, though single readings can be large; an effect the other way counts as inactive or inconclusive. Potency is the fitted concentration of half-maximal effect.
SMILES,FLuc counter,Rab9 prom act,SMN2 splice up,ELG1 genotoxic,KinaseGlo FLuc,NPC1 promoter act
COc1cc(/C=C2\C(=N)N3N=C(S(C)(=O)=O)SC3=NC2=O)ccc1OC(=O)c1ccco1,19µM*,2%,nt,-1%,nt,0%
CCOc1ccc(-c2nc3ccccc3c(=O)o2)cc1,0.43µM*,1.4µM*,16µM*,?,-23%,3.5µM*
COc1ccc(C(=O)c2c(N)c(C(=O)Nc3ccccc3Cl)c3ccccn23)cc1,-6%,nt,-6%,nt,nt,nt
CCOc1ccc(CCNC(=O)Cn2nnc(-c3ccc(OC)c(OC)c3)n2)cc1OCC,-7%,nt,-3%,nt,nt,nt
O=C(O)c1ccc(-n2c(O)c(C=C3N=c4ccccc4=N3)sc2=S)cc1,13µM*,-2%,nt,-3%,nt,1%
CCN1C(=O)[C@H]2[C@H]3CN=C(SCc4ccc(Cl)cc4)N3[C@@](C)(C(=O)OC)[C@H]2C1=O,nt,nt,nt,2%,nt,nt
N#Cc1cnn2ccc(-c3ccc4c(c3)CCC4)nc12,-13%,18%,7%,0%,0%,1%
O=C(Nc1ccc(Br)cc1)c1cnn2c1NC(=C1CC1)C=C2C(F)F,1%,nt,nt,nt,nt,nt
N/C(=N\OC(=O)CCc1ccccc1)c1ccc(Br)cc1,?,1%,6%,14%,-3%,-4%
CC(C)[C@@H](CC(=O)N[C@@H]1CCNC[C@H]1C(=O)N[C@H](CC(=O)N[C@@H](CCC(=O)O)CC(=O)O)Cc1ccccc1)NC(=O)C[C@H](Cc1c[nH]c2ccccc12)NC(=O)[C@@H]1CNCC[C@H]1N,nt,nt,7%,nt,-3%,nt
O=C(Nc1ccc2c(c1)OCCO2)C1CC(c2ccccc2Cl)=NO1 (stereo unspecified),19µM*,4µM*,nt,6%,nt,4µM*
CCc1ccc(O)c(C(=O)c2cnc3cc(-c4ccc(C)cc4)nn3c2)c1,-12%,nt,7%,nt,nt,nt
O=C(CSc1nnc(NC(=O)c2ccco2)s1)Nc1ccccc1F,15µM*,0%,10%,4%,-3%,-2%
CS(=O)(=O)c1ccc(C(=O)Nc2cc(S(C)(=O)=O)ccc2Cl)cc1,0%,-1%,nt,2%,nt,3%
COc1cc(NC(=O)c2cc3ccccc3cc2O)c(OC)cc1Cl,9.5µM*,-7%,nt,-6%,nt,?
O=c1[nH]c(COc2ccc(Br)cc2Cl)nc2ccccc12,1.9µM*,3.5µM*,nt,7.3µM*,nt,3.2µM*
COc1ccc(NC(=O)C(=O)c2cn(CC(=O)N3CCOCC3)c3ccccc23)cc1OC,?,-1%,nt,-1%,nt,0%
c1ccc(C(c2ccccc2)N2CC3(CCNCC3)C2)cc1,nt,nt,-6%,nt,-3%,nt
Cc1cc(NC(=O)c2nn3cccnc3c2Cl)no1,11µM*,1.4µM*,10µM*,?,-7%,1.8µM*
Cc1ccc(S(=O)(=O)N2CCC(C(=O)Nc3ccc(C)c(Cl)c3)CC2)cc1,-8%,nt,-12%,nt,nt,nt
Clc1ccc(Nc2nc(C3CC3)cs2)cc1,7.6µM*,1.6µM*,11µM*,6.5µM*,1%,3.2µM*
Cc1nc(NC(=O)c2ccccc2O)sc1C,5.4µM*,3.2µM*,nt,5.8µM*,nt,4µM*
COc1ccc(-c2csc(N(C)C(=O)c3cccs3)n2)cc1,6µM*,2.5µM*,nt,15%,2%,?
CCCNC(=O)N1CCN(S(=O)(=O)c2ccc3c(c2)OCCO3)CC1,1%,-1%,nt,-1%,nt,-1%
CCC(=O)N1CCN=C1SCc1cccc(F)c1,1%,-2%,nt,4%,nt,-1%
SMILES,FLuc counter,Rab9 prom act,SMN2 splice up,ELG1 genotoxic,KinaseGlo FLuc,NPC1 promoter act
Oc1oc(-c2ccc(Br)cc2)nc1C=Nc1ccc(Br)cn1,8%,2%,0%,0%,2%,1%
COC1=C/C(=C/c2c(N)n3cc(C)sc3nc2=O)C=CC1=O,3.8µM*,0%,-6%,2%,-1%,2%
Cc1ccc(NC(=O)CCC(=O)NNC(=S)Nc2ccc(F)cc2F)cc1C,-2%,1%,nt,-5%,nt,0%
O=C(/C=C/c1ccc(-c2ccc(F)cc2)o1)N1CCCC1,13µM*,3.2µM*,nt,?,nt,2.8µM*
O=C(c1cc(-c2ccccc2O)on1)N1CCOCC1,12µM*,?,nt,13µM*,nt,?
O=C(NCc1ccc(F)cc1)c1ccccc1OCc1ccccc1,1%,2%,-22%,-2%,2%,0%
CCCC(=O)c1cc2c(cc1NC(=O)c1cccs1)OCCO2,-7%,14%,-3%,2%,-3%,-1%
CC(C)[C@H](NC(=O)c1ccccc1F)C(=O)Nc1ccc2c(c1)OCO2,-1%,1%,nt,12%,nt,-1%
Cc1ccc(S(=O)(=O)N2C[C@@H]3[C@H]4CC[C@H](C4)[C@@H]3[C@@H](C)[C@@H]2c2ccn([Si](C(C)C)(C(C)C)C(C)C)c2)cc1,nt,nt,nt,10%,nt,nt
C/C(=N/NC(=O)c1ccc2c(c1)OCO2)c1cccc(NC(=O)C(C)(C)C)c1,17µM*,3%,19%,5%,4%,-7%
COc1ccc(-c2nc(CN3CCN(Cc4ccccc4)CC3)c(C)o2)cc1,-20%,-5%,nt,-6%,nt,-3%
O=C(Nc1cccc([N+](=O)[O-])c1)c1ccncc1,1%,-1%,-10%,5%,5%,-4%
CCN(c1ccccc1)S(=O)(=O)c1ccc(Cl)c(NC(=O)CN(C)C2CCN(C)CC2)c1,0%,-1%,nt,0%,nt,-4%
CCN1CCN(S(=O)(=O)c2ccc(OC)c(NC(=O)c3ccccc3F)c2)CC1,0%,2%,nt,-2%,nt,0%
CC(C)CC1(C(=O)NCC2CC2)C=CCN1C(=O)c1ccccc1 (stereo unspecified),nt,nt,13µM*,nt,-18%,nt
O=C(O)/C=C\C(=O)Nc1ccc(N2CCN(c3ccc(Cl)cc3)CC2)cc1,15µM*,-14%,nt,-1%,-3%,-7%
CCC(N=c1cc(-c2ccc(OC)cc2)oc2ccc(C)cc12)C(=O)O (stereo unspecified),3µM*,9%,?,?,-1%,?
O=C(NNC(=O)c1cc(-c2cccnc2)nc2ccccc12)Nc1ccc(Cl)cc1,24µM*,26%,-3%,-8%,0%,13%
Cc1cc(O)cc(O)c1C(=O)O,nt,nt,7%,nt,0%,nt
CCOC(=O)c1sc(=NC(=O)c2cccc(OC)c2)n(C)c1C,?,1.6µM*,nt,15%,nt,3.5µM*
Cc1ccc(CN2CCN(/N=C/c3ccc(O)c(O)c3)CC2)cc1,-10%,-1%,nt,17%,nt,-13%
COc1ccccc1N1C(C)=CC(=C(C#N)c2nc3ccccc3s2)C=C1C,3µM*,3%,-43%,14%,4%,16%
CC(O)/C=C/c1ccc2ccccc2n1 (stereo unspecified),17µM*,15%,16µM*,6%,-6%,1%
COc1ccc(C(=O)N=c2nc3ccccn3s2)cc1,0.095µM*,0.25µM*,nt,0.37µM*,7.9µM*,0.13µM*

# Screens deposited in PubChem BioAssay by National Center for Advancing Translational Sciences (NCATS).
